A selection: hits, their analogues and other compounds. The true share with any hit is near 0.55%.
Tb PFK inh: blocks T. brucei phosphofructokinase. O15648. T. brucei PFK, ADP-Glo luminescence. Potency, µM (highest dose often 57.5 µM), inactives show top-dose activity, negative = inhibition, actives largely listed as inhibitors. actives 0.17% (n = 330,000);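 note: potency is the fitted concentration of half-maximal effect; 0% = uninhibited 1x PFK enzyme wells and -100% = no-enzyme wells; nearly all actives have a fitted effect of over 60% in size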
Target sequence (O15648 whole entry, looked up): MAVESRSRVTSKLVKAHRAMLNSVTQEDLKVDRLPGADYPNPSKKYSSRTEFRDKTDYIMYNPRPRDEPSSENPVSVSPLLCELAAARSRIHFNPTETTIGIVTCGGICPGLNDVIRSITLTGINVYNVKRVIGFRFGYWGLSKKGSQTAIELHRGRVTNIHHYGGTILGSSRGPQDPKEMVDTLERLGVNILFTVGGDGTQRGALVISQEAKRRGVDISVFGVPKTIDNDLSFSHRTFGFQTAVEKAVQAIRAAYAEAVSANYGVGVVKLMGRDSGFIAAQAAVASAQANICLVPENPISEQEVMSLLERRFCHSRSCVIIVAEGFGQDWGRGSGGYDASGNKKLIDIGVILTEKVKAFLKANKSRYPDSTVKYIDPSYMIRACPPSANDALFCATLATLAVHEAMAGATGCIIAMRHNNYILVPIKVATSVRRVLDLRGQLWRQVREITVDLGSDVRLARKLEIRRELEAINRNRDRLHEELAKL
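In TEA buffer at pH 8.0 with 5 mM MgCl2, enzyme (1.25 nM) converted F6P (0.5 mM) and ATP (0.1 mM) for 45 min at room temperature. ADP product was read by luciferase luminescence.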
GCN5L2 inh-1: GCN5L2 (KAT2A) acetyltransferase inhibition. Q92830. Potency, µM (series often up to 58.9 µM), for inactives: top-dose activity change, negative = inhibition, hits mostly inhibitors. actives 0.21% (n = 390,000). GCN5L2 HAT assay, ThioGlo1 CoA-SH fluorescence. AID 504327; note: potency is the fitted concentration of half-maximal effect; % is set by controls: 0 for no effect and ±100 for the full control effect
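GCN5L2 (20 nM) in 50mM HEPES pH 7.5, 0.1mM EDTA, 0.01% Tween-20 preincubated 15 min with compounds at room temperature. Reaction started with H3(1-25) 75uM, acetyl-CoA 70uM, ThioGlo1 50uM; CoA-thiol fluorescence (Ex340/Em540) read at 0 and 20 min.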
AT treatment: potential ataxia-telangiectasia treatment; actives 0.19% (n = 320,000); Potency, µM (highest dose often 57.5 µM), for inactives: top-dose activation, actives largely listed as activators; F2112 A-T fibroblasts, KAP-1 phosphorylation AlphaLISA; neocarzinostatin DNA damage 30 min before lysis; note: potency is the fitted concentration of half-maximal effect; % of control where 0% means no effect; nearly all actives have a fitted effect of over 45% in size
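hTERT-immortalized A-T patient fibroblasts (F2112), 500 cells/well in OPTI-MEM, 1% FBS, got compounds for 60 min, then NCS for 30 min at 37C. Lysates were then assayed for phospho-KAP-1 by AlphaLISA (anti-pKAP1 donor, anti-KAP1 acceptor beads), 6 hr at 25C.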
p53 reactivation: mutant p53 re-activation in reporter cells; actives 0.063% (n = 320,000); Potency, µM (highest dose often 92.2 µM), for the others: at the highest dose activity change, positive = activation, actives largely listed as activators; H1299 p53-A138V BP100-luciferase reporter, luminescence, 24 h; AID 504706; note: potency is the fitted concentration of half-maximal effect; % of control where 0% means no effect; nearly all actives have a fitted effect of over 45% in size
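H1299 (p53-null), stable ts p53-A138V + BP100-Luc; 1000 cells/well, Opti-MEM/10% FBS; cpd 4 pt, 1:5; 24 h, 37 deg C, 5% CO2; detection reagent 10 min RT; luminescence.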
ERG-DNA inh: inhibitors of human ERG Ets domain-DNA interaction; fluorescence polarization, His-ERG Ets domain / labelled DNA; actives 0.028% (n = 370,000); P11308; Potency, µM (doses to about 76.9 µM), without a hit: at the highest dose FP activity, negative = inhibition, actives largely listed as inhibitors; active = well fitted inhibition curve with a large enough effect in the polarisation, with a control signal flat; inconclusive = small, poorly fitted or top-dose-only effect, or effect the other way, or a change in a side signal; inactive = no such curve, though single readings can be large or run the other way; the % refers to the polarisation;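 note: polarization taken with two DNA probes labelled with fluorescein and Texas red; potency is the fitted concentration of half-maximal effect; % of control where 0% means no effect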
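His-tagged ERG Ets domain (1 uM in the protein solution; 300mM KCl, 50mM Tris-HCl, 1mM EDTA, 1mM DTT, pH 7.5) received compound, then a probe mix of 5 nM fluorescein-DNA and 100nM Texas-615-DNA. Fluorescence polarization was read for both dyes.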
ASM inhibitor: blocks human secretory acid sphingomyelinase. P17405. placental ASM, HMU-PC fluorogenic substrate, 60 min. Potency, µM (titrated, usually from 57.5 µM), for inactives: at the highest dose activity change, negative = inhibition, usual class: inhibitors. actives 0.006% (n = 340,000). AID 504937; note: potency is the fitted concentration of half-maximal effect
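qHTS format. ASM enzyme prepared from human placenta hydrolyses the fluorogenic substrate HMU-PC0 (9 uM final) over 60 min at 37 °C after a 10 min compound preincubation.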
GCN5L2 inh-2: human KAT2A HAT inhibition, hit confirmation; actives 70% (n = 140); shares compounds with GCN5L2 inh-1; AID 588347; GCN5L2 HAT, ThioGlo1 CoA fluorescence, 20 min; Potency, µM, usual class: inhibitors
* = called active by the depositor; i = inactive; u = inconclusive; x = no result given. Unless noted, calls come from the whole dose curve; as a rule, active = well fitted curve in the direction sought with a large enough effect; inconclusive = small, poorly fitted or top-dose-only effect, or another doubt; inactive = no such curve, though single readings can be large; an effect the other way counts as inactive or inconclusive.

SMILES | Tb PFK inh | GCN5L2 inh-1 | AT treatment | p53 reactivation | ERG-DNA inh | ASM inhibitor | GCN5L2 inh-2
Cc1ccc(S(=O)(=O)N2[C@@H](c3ccc(C(C)(C)C)cc3)C(C(=O)O)=CC[C@H]2c2ccc(C(C)C)cc2)cc1 | -9% | 14µM* | -9% | -7% | 3% | -21% | 13*
COc1ccc(/C=C/C(=O)O)cc1 | 12% | -7% | -57% | 1% | 5% | 0% | x
CCC(C)Sc1ccc(-c2nc3ccccn3c2NCc2ccccc2)cc1OC (stereo unspecified) | 5% | 22µM* | 17% | 17% | -4% | i | u
CCCCNC(=O)Cn1nc(N2CCN(c3ccccc3OC)CC2)ccc1=O | x | -1% | x | x | -2% | x | x
O=C(COC(=O)c1ccccc1)Nc1ncc([N+](=O)[O-])s1 | -12% | u | -16% | u | -7% | -5% | 4.6*
N/C(=N\OC(=O)c1ccco1)c1ccccc1 | -5% | 0% | 1% | u | x | 3% | x
CC(=O)Nc1ccc(C2=NN(c3ccccc3)C(c3ccccc3)C2)cc1 (stereo unspecified) | -5% | u | 22µM* | 2% | -6% | i | 36*
C#C[C@]1(OC(C)=O)CC[C@H]2[C@@H]3CCC4=C/C(=N/O)CC[C@@H]4[C@H]3CC[C@@]21CC | x | -23% | x | x | x | x | x
CCOC(=O)c1sc(N)nc1C(C)C | -10% | u | 7% | -5% | -2% | -1% | x
O=c1cnc2cnc(Nc3ccccc3)nc2n1CCc1ccccc1 | x | -10% | x | x | x | x | x
O=C(O)c1ccc(N2N=C(c3ccccc3)CC2c2ccccc2)cc1 (stereo unspecified) | 3% | 16µM* | 30% | u | 8% | i | 14*
CCc1ccc(C(c2ccc(CC)cc2)C(Cl)Cl)cc1 | -4% | 4% | u | 9% | -17% | -10% | x
COc1cc(CCc2ccccc2)c(C(=O)O)c(O)c1C/C=C(/C)CCC=C(C)C | -11% | 14µM* | 8% | -6% | 0% | 7% | 11*
CCc1ccc([C@@H]2CC=C(C(=O)O)[C@H](c3ccc(C(C)(C)C)cc3)N2S(=O)(=O)c2ccc(C)cc2)cc1 | 0% | 18µM* | 27% | 1% | -2% | -24% | 18*
CCOc1ccc(NC(=O)N2CCN(C(=O)c3ccco3)CC2)cc1 | 0% | -36% | 1% | -3% | -6% | 8% | x
CCCn1nc(NC(=O)CC(C)C)c2cc3cccc(C)c3nc21 | 1% | 2% | 26% | 1% | -2% | i | x
C/C=C(\C)CN1CCN(c2ccccc2)CC1 | 4% | 32µM* | x | 2% | -3% | 2% | x
COc1cccc(-c2nc3c(c(SCc4ccccc4)n2)Cc2c(CO)cnc(C)c2O3)c1 | x | 1% | x | x | 2% | x | x
COc1ccc(-c2cc(C(F)(F)F)nc(N3CCN(C)CC3)n2)cc1OC | 6% | -9% | 4% | -15% | 4% | -3% | x
COC(=O)c1sccc1NC(=O)CC1C(=O)NCCN1C(=O)c1c(F)cccc1Cl (stereo unspecified) | -8% | u | 3% | -2% | -4% | -2% | u
COc1ccc(/C=C2/CCOC2=O)cc1 | -8% | -2% | 13% | 13% | 7% | 0% | x

Screening results from PubChem.
